# Screening data (PubChem BioAssay)
# The list is not random: actives were taken first. Their share in the collection is about 6.5%.
# VACV Venus inh: vaccinia inhibition (Venus reporter) | Vaccinia virus Venus reporter expression, fluorescence | Potency, µM (top dose mostly 36.5 µM), usual class: inhibitors | 330,000 compounds, 0.46% hits; calls by dose curve; tested in A549 cells; note: nearly all actives have a fitted effect of over 30% in size
# VACV mCherry inh: inhibitors of vaccinia virus infection (mCherry reporter signal); Vaccinia virus mCherry reporter infection, fluorescence; AID 720579; Potency, µM (doses to about 36.5 µM), hits mostly inhibitors; 310,000 compounds, 0.63% hits; calls by dose curve; tested in A549 cells; note: nearly all actives have a fitted effect of over 35% in size
# FMDV antiviral: blocks foot and mouth disease virus. FMDV antiviral cell-based qHTS. Potency, µM (series often up to 57.9 µM), usual class: inhibitors. 410,000 compounds, 1.2% hits; calls by dose curve; tested in HEK293T cells; note: read-out not given here; nearly all actives have a fitted effect of over 45% in size
# MARV entry inh: blocks Marburg virus binding to or entry into cells | AID 540276 | Potency, µM (doses to about 37.8 µM), most hits filed as inhibitors | 300,000 compounds, 1.8% hits | Marburg virus pseudotyped entry inhibition, cell reporter; calls by dose curve; tested in HEK293 cells
# HCMV antiviral: inhibitors of human cytomegalovirus | HFF cells, HCMV-luciferase reporter, 72 h; active compounds read low | activity change, negative = inhibition, % at 57.5 µM | 410,000 compounds, 4.5% hits; in the data active = activity change below about -60%; inconclusive = no clear call, values can overlap the other calls; inactive = above about -39%
#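 Two compound doses tested in HFFs infected with HCMV-luciferase, MOI 1 PFU/cell, 72 h at 37C. Lysate luminescence read with OneGlo; data normalized against buffer-only and 10uM Salinomycin inhibitor controls.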
# Lassa entry inh: blocks Lassa virus binding to or entry into cells | Lassa virus pseudotype entry inhibition, cell reporter | Potency, µM (titrated, usually from 37.9 µM), usual class: inhibitors | 300,000 compounds, 1.2% hits | AID 540256; calls by dose curve; tested in HEK293 cells; note: nearly all actives have a fitted effect of over 50% in size
# Hits are given with their value; n = inactive; u = inconclusive; x = no result given; + = active, no number.
SMILES,VACV Venus inh,VACV mCherry inh,FMDV antiviral,MARV entry inh,HCMV antiviral,Lassa entry inh
O=C(CCl)N=c1sccn1Cc1cccc2ccccc12,x,x,u,x,-100,x
FC(F)(F)c1ccccc1Cc1c(-c2ccco2)nc2ccc(Cl)cn12,n,n,u,x,-110,x
COc1ccc(CN(CCC(c2ccccc2)c2ccco2)C(=O)c2ccco2)cc1 (stereo not given),n,n,n,10µM,n,u
CN(C)c1ccc(C2CC(c3cccc(NS(C)(=O)=O)c3)=NN2C(=O)c2ccccc2)cc1 (stereo not given),n,n,n,u,n,u
CCOc1ccc(C(=O)Nc2ccc(-c3nc4cc(C)ccc4o3)cc2)cc1,n,n,n,x,n,n
Cc1cc(C)c(OCC(=O)N2CC=C(c3ccccc3)CC2)c(C)c1,x,x,n,x,-67,x
CC[N+](C)(C(=O)O)/C(=C\c1ccccc1)c1ccnc2ccccc12 (stereo not given),n,n,x,x,x,x
O=C(/C=C/Nc1ccccc1F)c1ccc(Br)cc1,n,n,n,u,n,u
CCCCCCc1cc2cc(-c3nnc(-c4ccccc4OC)o3)c(=O)oc2cc1O,n,u,u,u,-73.6,u
COc1ccc(CCNc2cc(N3CCN(C(=O)c4ccc(C)cc4)CC3)ccc2[N+](=O)[O-])cc1OC,x,x,x,n,x,n
C#CCCCO/N=C1\C[C@@H](O)[C@@H](O)[C@@H]2[C@@H]3C(=O)N(C4CCCCC4)C(=O)[C@@H]3CC[C@@H]12,x,x,x,n,x,x
Cc1ccc(C(C)NC(=O)C2CCCC2)c(C)c1 (stereo not given),x,x,n,x,n,x
Clc1ccc(CN2CCN(c3ncnc4scc(-c5cccs5)c34)CC2)cc1,x,x,u,u,-98,u
CCc1ccc(CN2CCC(n3nccc3NC(=O)c3ccccc3OC)CC2)o1,n,n,n,x,n,x
O=[N+]([O-])/C=C\c1ccc(N2CCOCC2)cc1,x,x,18µM,x,n,x
O=C(Oc1c(CN2CCOCC2)cc(Cl)c2cccnc12)c1ccc(F)cc1,x,x,n,10µM,-97,u
CCCNc1nc2c(c(=O)n(C)c(=O)n2C)n1Cc1cccc(C)c1,n,u,u,n,-62,n
c1nc(SSc2ncc3n[nH]nc3n2)nc2n[nH]nc12,n,n,x,x,x,x
CCN(CC)S(=O)(=O)c1ccc2[nH]cc(C(=O)NCCN3CCCCC3C)c(=O)c2c1 (stereo not given),n,n,n,n,n,n
O=C(COc1ccccc1)Nc1ccc(S(=O)(=O)NCc2ccco2)cc1,x,x,n,u,n,23µM
COc1ccc(/C=N/NC(=O)c2sccc2C)c2ccccc12,x,x,n,x,-62,x
c1ccc(CNc2ncnc3c2ncn3Cc2ccccc2)cc1,n,n,x,x,x,x
CCC1CN(CCNC(=O)c2ccccc2-n2cccn2)Cc2cc(OC)ccc2O1 (stereo not given),n,n,n,x,x,x
O=C(NCC1CCCO1)c1ccc(COc2ccc(F)cc2)o1 (stereo not given),n,n,x,n,n,u
Cc1cc(Nc2nc3ccccc3nc2Cl)n(-c2ccccc2)n1,x,x,u,u,-90,u
SMILES,VACV Venus inh,VACV mCherry inh,FMDV antiviral,MARV entry inh,HCMV antiviral,Lassa entry inh
CCc1ccc(CNC(=O)C2CCCN(c3nn4cc(-c5ccc(F)cc5)nc4s3)C2)cc1 (stereo not given),n,n,u,x,+,n
Cc1cccc(NC(=O)C[n+]2ccc(N(C)C)cc2)c1,x,x,n,x,u,x
O=c1c2ccccc2nc(-c2ccco2)n1Cc1ccccc1,x,x,n,n,n,n
CN(Cc1nc(Cc2ccccc2F)no1)Cc1cccc2ncccc12,n,n,16µM,n,-85,u
COc1ccc(OC)c(C(=O)C(=O)c2cc(OC)ccc2OC)c1,n,n,n,u,n,n
CCc1cccc(CC)c1NC(=O)c1c(C)oc2ccc(O)c(CN3CCCC3)c12,n,n,n,u,n,n
CCOC(=O)CN1C(=O)[C@@]2(CC(C)=CC[C@@H](COc3ccccc3)O2)c2c(Br)cccc21,x,x,x,n,x,x
Cc1cc(Br)cn2c(Cc3ccccc3C(F)(F)F)c(-c3ccc(F)cc3)nc12,x,x,x,x,n,x
CNC(=O)Nc1cccc(-c2cc(-c3c(Cl)cccc3Cl)no2)c1,n,n,n,u,-74,n
CCCCN(CCC(=O)O)c1ccc(/C=C/c2ccnc3ccccc23)cc1,n,u,x,x,x,x
CCC(C)NC(=O)c1c(-c2ccccc2)c(-c2ccccc2)nn(C)c1=O (stereo not given),n,n,n,n,n,n
Cc1ccc(CSc2nnc(SCC(=O)N/N=C/c3c[nH]c4ccccc34)s2)cc1,n,n,n,u,-73.5,u
COc1cc(C2C3C(=O)N(Cc4ccccc4)C(=O)C3ON2c2ccccc2)cc(OC)c1OC (stereo not given),n,x,n,n,n,n
CCN(c1ccccc1)S(=O)(=O)c1ccc(C(=O)Nc2ccncc2)cc1,n,n,25µM,u,n,u
Cc1cc2c(C)nc3ccccc3c2o1,n,x,n,n,n,n
C=CCNC(=S)Nc1ccccc1,n,n,x,n,n,n
Brc1ccc(/C=N/Nc2ccc3ccccc3n2)cc1,n,n,n,n,n,u
Cc1cc(C)c2c(=O)[nH]c(SCC(=O)c3ccc(F)c(C)c3)nc2n1,n,n,n,n,-103,u
COc1cc(/C=N/NC(=O)c2sc(N)c(C#N)c2C)cc(Br)c1O,n,u,n,u,-67,u
C[C@H]1CN([C@@H](C)CO)C(=O)Cc2cc(NS(C)(=O)=O)ccc2O[C@@H]1CN(C)Cc1ccc(Cl)c(Cl)c1,n,n,n,x,n,x
COc1ccc2c(c1)C(=NN)c1cc(OC)ccc1-2,n,n,n,n,-87,n
COc1ccc(N2CCN(C(=O)CCC(=O)N3CCOc4ccc(Cl)cc43)CC2)cc1,u,14.1µM,n,x,-98.7,x
O=C(CSCc1ccc(F)cc1)N1CCN(c2ccccc2)CC1,n,n,n,n,n,u
O=C(N/N=C/c1coc2ccc(Cl)cc2c1=O)c1ccc(O)cc1,x,x,n,x,n,x
Cc1ccc(C)c(N2CCN(c3nc4ccccc4n4c(C)nnc34)CC2)c1,n,n,n,x,n,n
CCN(CC)S(=O)(=O)c1cc(NC(=O)C(=O)c2c(-c3ccccc3)cc3ccccn23)ccc1C,x,x,n,u,-96.5,u
Cc1cccc(CS(=O)(=O)c2ncc(Cl)c(C(=O)Nc3c(C)cccc3C)n2)c1,x,x,n,x,u,x
